Screening data (PubChem BioAssay)
RGS7-Gao reg: human RGS7-Galphao interaction regulation; P09471; Multiplexed bead flow cytometry, RGS7-Galphao binding; actives lie on both sides; binding response (% of control), % at 10 µM; 0.35% of 220,000 active; AID 1439; in the data active = binding response below about 49% or above about 150%; inconclusive = no clear call, values can overlap the other calls; inactive = in between;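 also: fluorescent Galphao held in activated GDP-AlF4 state binding bead-coupled RGS7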
Target sequence (P09471 whole entry, looked up): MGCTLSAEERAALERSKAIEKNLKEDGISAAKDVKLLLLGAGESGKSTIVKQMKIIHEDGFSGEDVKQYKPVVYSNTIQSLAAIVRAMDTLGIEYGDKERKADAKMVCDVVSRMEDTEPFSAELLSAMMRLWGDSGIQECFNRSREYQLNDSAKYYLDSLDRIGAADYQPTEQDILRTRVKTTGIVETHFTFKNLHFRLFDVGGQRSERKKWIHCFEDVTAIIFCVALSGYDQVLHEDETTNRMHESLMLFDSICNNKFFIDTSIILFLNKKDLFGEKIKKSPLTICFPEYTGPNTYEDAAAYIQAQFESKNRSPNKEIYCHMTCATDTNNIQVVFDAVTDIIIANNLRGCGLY
RGS16-Gao: RGS16-Galphao interaction regulator (human). O15492+P09471. bead-based flow cytometry RGS16-Galphao binding, fluorescence; actives lie on both sides. binding response (% of control), % at 10 µM. 0.38% of 220,000 active;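 also: Galphao activated by GDP with aluminum fluoride before binding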
RGS4-Gao reg: human RGS4-Galphao interaction regulation; Multiplexed bead flow cytometry, RGS4-Galphao binding; actives lie on both sides; binding response (% of control), % at 10 µM; 0.33% of 220,000 active; AID 1415; in the data active = binding response below about 49% or above about 150%; inactive = in between;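 also: fluorescent Galphao activated with aluminum fluoride binding bead-coupled RGS4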
GSH bead fluor: compound fluoresces at 488/530 nm on GSH beads | AID 1776 | 0.25% of 190,000 active | GSH beads flow cytometry, compound fluorescence 488/530 nm; active compounds read high | fluorescence (KMESF) at 10 µM; in the data active = fluorescence above about 89;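 also: glutathione beads carrying GST-tagged Bcl family fusion proteins plus one bare bead set; values are compound well signal with DMSO vehicle wells as background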
RGS8-Gao: modulates binding of RGS8 to human Galphao; P09471; multiplexed bead flow cytometry; actives lie on both sides; response (percent of control binding), % at 10 µM; 0.34% of 220,000 active; in the data active = response below about 60% or above about 140%; inactive = in between;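 also: Galphao activated as the GDP aluminium fluoride complex binding bead-coupled RGS8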
Avidin fluor: compound fluoresces at 488/530 nm on avidin beads; fluorescence (KMESF) at 10 µM; 0.38% of 220,000 active; AID 1775; compound fluorescence 488/530 nm, flow cytometry; active compounds read high; in the data active = fluorescence above about 47
RGS-Gao: modulates binding between human RGS4 and Galphao; AID 1504; RGS4–Galpha-o binding response, % at 10 µM; 99% of 1,600 active; shares compounds with RGS16-Gao; multiplexed bead flow cytometry, RGS–Galpha-o binding;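 also: fluorescently labeled Galpha-o bound to GDP with aluminium fluoride binding biotinylated RGS beads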
Biotin-avidin: interferes with biotinylated probe binding to avidin beads; shares compounds with RGS16-Gao; 1,700 tested, under 10 active; inhibition, % at 10 µM; streptavidin beads, fluorescein-biotin binding, flow cytometry;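 active = inhibition above 50%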;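 also: median green fluorescence of gated singlet beads compared with DMSO control wells; 0% = DMSO wells and 100% = complete loss of bead fluorescence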
RGS8-Gao single: RGS8-Galphao interaction regulation, single point confirmation. binding response (% of control), % at 10 µM. 3% of 1,700 active. bead-based flow cytometry RGS8-Galphao binding, fluorescence; actives lie on both sides. shares compounds with RGS16-Gao. AID 1836; in the data active = binding response below about 72% or above about 130%; inactive = in between;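 also: Galphao activated as GDP AlF4 complex before binding bead RGS8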
RGS7-Gao single: RGS7-Galphao interaction regulation, single point confirmation | shares compounds with RGS16-Gao | bead-based flow cytometry RGS7-Galphao binding; actives lie on both sides | response (percent of control binding), % at 10 µM | 7.8% of 1,700 active | AID 1837; in the data active = response below about 75% or above about 130%; inactive = in between;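 also: fluorescent Galphao activated with GDP and aluminum fluoride binding bead-coupled RGS7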
RGS16-Gao single: RGS16-Galphao interaction regulation, single point confirmation. response (% of control binding), % at 10 µM. shares compounds with RGS16-Gao. bead-based flow cytometry, RGS16-Galphao binding; actives lie on both sides. AID 1838. 4% of 1,700 active; in the data active = response below about 74% or above about 130%; inactive = in between;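 also: Galphao activated as the GDP aluminium fluoride complex binding bead-coupled RGS16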
RGS4-Gao confirm: RGS4-Galphao interaction regulation, single point confirmation. RGS4-Galphao binding, multiplexed bead flow cytometry; actives lie on both sides. binding response (% of control), % at 10 µM. shares compounds with RGS16-Gao. 4% of 1,700 active; in the data active = binding response below about 74% or above about 130%; inactive = in between
RGS19-Gao conf: RGS19-Galphao interaction regulation, single point confirmation; shares compounds with RGS16-Gao; bead-based flow cytometry RGS19-Galphao binding; actives lie on both sides; 5% of 1,700 active; response (percent of control binding), % at 10 µM; AID 1841; in the data active = response below about 50% or above about 160%; inactive = in between;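 also: 100% = no compound control and 0% = blank background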
Target sequence (P09471 whole entry, looked up): as above
Target sequence (P49795 whole entry, looked up): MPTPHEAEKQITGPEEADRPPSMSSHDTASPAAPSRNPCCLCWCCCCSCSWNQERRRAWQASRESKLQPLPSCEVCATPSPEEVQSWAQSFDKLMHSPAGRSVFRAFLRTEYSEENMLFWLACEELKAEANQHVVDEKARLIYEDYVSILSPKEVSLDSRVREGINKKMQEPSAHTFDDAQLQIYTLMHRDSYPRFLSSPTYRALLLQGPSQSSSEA
* = called active by the depositor; [ ] = remark or other dose. Compounds with a hit are over-represented: about 1.2% of the library has one in this group of screens. Unless noted, no rule for the calls is given here.

O=C1COc2ccc(C(=O)COC(=O)c3ccc4ccccc4n3)cc2N1 was read as RGS7-Gao reg 102, RGS16-Gao 106, RGS4-Gao reg 101, GSH bead fluor 12, RGS8-Gao 103 and Avidin fluor 6.
Screening O=C(C1=C[C@@H](C2CCCCC2)C[C@@H](OCc2ccc(CO)cc2)O1)N1CCN(Cc2ccccc2)CC1 returned RGS7-Gao reg 104, RGS16-Gao 102, RGS4-Gao reg 102, GSH bead fluor 17, RGS8-Gao 98 and Avidin fluor 5.
`O=c1[nH]c2cc3c(cc2cc1CN(CC1CCCO1)S(=O)(=O)c1ccc(Cl)cc1)OCCO3` (configuration not stated) gave RGS7-Gao reg 110, RGS16-Gao 403, RGS4-Gao reg 110, GSH bead fluor 17, RGS8-Gao 147*[activator], Avidin fluor 3, RGS-Gao 110*, Biotin-avidin 1, RGS8-Gao single 100, RGS7-Gao single 107, RGS16-Gao single 103, RGS4-Gao confirm 106 and RGS19-Gao conf 103.
`Cc1ccc(Nc2nc(N)c([N+](=O)[O-])c(NCc3ccccc3)n2)cc1` gave RGS7-Gao reg inconclusive, RGS16-Gao 104, RGS4-Gao reg 105, RGS8-Gao 103 and Avidin fluor 8.
For COc1ccc(CCNC(=O)/C(=C/c2cccnc2)NC(=O)c2ccccc2)cc1 the results were RGS7-Gao reg 108, RGS16-Gao 226*[activator], RGS4-Gao reg 110, GSH bead fluor 13, RGS8-Gao 127, Avidin fluor 14, RGS-Gao 110*, Biotin-avidin -2, RGS8-Gao single 103, RGS7-Gao single 107, RGS16-Gao single 104, RGS4-Gao confirm 103 and RGS19-Gao conf 92.
For Cc1ccc(Sc2c(O)c3ccccc3n(C)c2=O)cc1 the results were RGS7-Gao reg 91, RGS16-Gao 14*, RGS4-Gao reg 99, GSH bead fluor 12, RGS8-Gao 68, Avidin fluor 1, RGS-Gao 99*, Biotin-avidin 0, RGS8-Gao single 103, RGS7-Gao single 107, RGS16-Gao single 105, RGS4-Gao confirm 109 and RGS19-Gao conf 96.
`CSc1nc(-c2ccccc2)nn1S(=O)(=O)c1ccc(Cl)cc1` gave RGS7-Gao reg 84, RGS16-Gao 86, RGS4-Gao reg 87, GSH bead fluor 12, RGS8-Gao 91 and Avidin fluor 9.
For CCOc1ncccc1C(=O)OCc1nnc(-c2ccccc2)o1 the results were GSH bead fluor 40, Biotin-avidin -1, RGS8-Gao single 100, RGS7-Gao single 100, RGS16-Gao single 100, RGS4-Gao confirm 99 and RGS19-Gao conf 118.
For CCN(CC)C(=O)C[n+]1cccc(/C=N/O)c1 the results were RGS7-Gao reg 97, RGS16-Gao 112, RGS4-Gao reg 101, GSH bead fluor 8, RGS8-Gao 103 and Avidin fluor 4.
For COc1ccccc1NC(=O)CCN1CCN(Cc2ccccc2)CC1 the results were RGS7-Gao reg 100, RGS16-Gao 102, RGS4-Gao reg 102, GSH bead fluor 14, RGS8-Gao 103 and Avidin fluor 7.
Screening O=C(NCCc1ccccc1F)/C(=C/c1cccnc1)NC(=O)c1ccccc1 returned RGS7-Gao reg 97, RGS16-Gao 78, RGS4-Gao reg 101, GSH bead fluor 13, RGS8-Gao 96 and Avidin fluor 6.
For CCc1nnc(NC(=O)c2ccncc2)s1 the results were RGS7-Gao reg 93, RGS16-Gao 91, RGS4-Gao reg 86, GSH bead fluor 8, RGS8-Gao 93 and Avidin fluor 10.
For Nc1nc(-c2c[nH]c3ccccc23)cs1 the results were RGS7-Gao reg 102, RGS16-Gao 100, RGS4-Gao reg 99, GSH bead fluor 39, RGS8-Gao 99 and Avidin fluor 36.
Screening O=C(NCCOC(=O)c1ccccc1C(=O)OCCNC(=O)c1cccnc1)c1cccnc1 returned RGS7-Gao reg 101, RGS16-Gao 100, RGS4-Gao reg 100, GSH bead fluor 36, RGS8-Gao 100 and Avidin fluor 6.
O=C(CCC1CCCN(C(=O)c2cncs2)C1)NCc1ccc(F)c(F)c1 (configuration not stated) was read as RGS7-Gao reg 231*[activator], RGS16-Gao 119, RGS4-Gao reg 109, GSH bead fluor 13, RGS8-Gao 95, Avidin fluor 220*, RGS-Gao 109*, Biotin-avidin -1, RGS8-Gao single 101, RGS7-Gao single 97, RGS16-Gao single 100, RGS4-Gao confirm 101 and RGS19-Gao conf 83.
For COc1cc2c(-c3ccc(O)cc3)nc3c(c(C)nn3-c3ccccc3)c2cc1OC the results were RGS7-Gao reg 89, RGS16-Gao 468, RGS4-Gao reg 200*[activator], GSH bead fluor 5, RGS8-Gao 100, Avidin fluor 8, Biotin-avidin 1, RGS8-Gao single 100, RGS7-Gao single 96, RGS16-Gao single 97, RGS4-Gao confirm 98 and RGS19-Gao conf 102.
`CN(CCc1ccccn1)C(=O)CCC1CCCN(C(=O)c2c3c(nn2C)CCCC3)C1` (configuration not stated) gave RGS7-Gao reg 99, RGS16-Gao 103, RGS4-Gao reg 103, GSH bead fluor 18, RGS8-Gao 105 and Avidin fluor 11.
Screening Cc1cc(NC(=O)CCCOc2ccc(Cl)cc2Cl)no1 returned RGS7-Gao reg 131, RGS16-Gao inactive, RGS4-Gao reg 142, GSH bead fluor 23, RGS8-Gao 167*[activator], Avidin fluor 5 and RGS-Gao 142*.
